Measured values reported in PubChem BioAssay (EPA / NIEHS).
Calls of active or inactive are those of the source. The calls were made as follows: active = hit-call score of the fitted dose curve at least 0.9, where 1 is the maximum; inactive = score below 0.9.

The compounds below were run on CD38, CD38 (gene 952) (assay: BSK_SAg_CD38: BioMAP Diversity Plus: SAg Assay for CD38 Biomarker Activity (AID 2283087)). Settings: primary human HUVEC with PBMC; actives raise or lower the signal.
Protocol: BSK_SAg is a cell-based, multiplexed-readout assay that uses umbilical vein endothelium and peripheral blood mononuclear cells, a human vascular primary cell co-culture, with measurements taken at 24 hours after chemical dosing in a 96-well plate.BSK_SAg_CD38 is one of 10 assay component(s) measured or calculated from the BSK_SAg assay. It is designed to make measurements of enzyme-linked immunosorbent assay, a form of binding reporter, as detected with fluorescence intensity signals by Enzyme-linked immunosorbent assay technology.Data from the assay component BSK_SAg_CD38 was analyzed into 1 assay endpoint. This assay endpoint, BSK_SAg_CD38, was analyzed with bidirectional fitting relative to DMSO as the negative control and baseline of activity. Using a type of binding reporter, gain or loss-of-signal activity can be used to understand changes in the signaling as they relate to the gene CD38. Furthermore, this assay endpoint can be referred to as a primary readout, because this assay has produced multiple assay endpoints where this one serves a signaling function. To generalize the intended target to other relatable targets, this assay endpoint is annotated to the cytokine intended target family, where the subfamily is other cytokine.
The levels of cell surface (or secreted, indicated by the prefix "s") biomarker endpoints were measured by ELISA. Overt cytotoxicity to cells in confluent adherent cultures (all systems other than the BT system) was assessed by measuring total protein levels using sulforhodamine B (SRB) staining in parallel cultures at the time of biomarker measurements, indicated as SRB endpoints. For proliferation assays for adherent cell types, individual cell types are cultured at sub-confluence and relative cell numbers quantified by SRB staining at time points optimized for each system (48 h: 3C and CASM3C systems; 72 h: BT and HDF3CGF systems; 96 h: SAg system). SRB was performed by staining cells with 0.1% SRB after fixation with 10% TCA and reading wells at 560 nm.Viability and proliferation of PBMC (T cells) was quantified by Alamar Blue reduction for the SAg and BT systems. For PBMC viability (referred to as PBMC Cytotoxicity within the assay endpoint names), cells were plated (75,000/well in a 96-well plate) and then chemical samples added for 1 h before addition of activators, SEB and TSST-1 (20 ng/mL final concentration each). Cells were incubated for 90 h. Then, Alamar Blue (20 uL/well) (Invitrogen, Cat DAL1100) was added for 6 h, and the plates were read with a fluorescence microplate reader at 546/580 nm (excitation/emission). For PBMC proliferation, cells were plated and activated as above but incubated for only 16 h prior to addition of Alamar Blue. Plates were read after 6 h.

Row | SMILES | outcome | AC50
1 | CC1(C)C(C=C(Cl)Cl)C1C(=O)OC(C#N)c1cccc(Oc2ccccc2)c1 (stereo not given) | inactive | 
2 | Cn1c(-c2ccccc2)cc(-c2ccccc2)[n+]1C |  | 2.68 µM (active)
3 | CC(C)N1C(=O)c2ccccc2NS1(=O)=O | inactive | 
4 | CC(C)=CC1C(C(=O)OCc2coc(Cc3ccccc3)c2)C1(C)C (stereo not given) | inactive | 
5 | Cc1nc(N(C)C)nc(OC(=O)N(C)C)c1C | inactive | 
6 | C=CCOC(=O)C(C)(C)OC(=O)c1cc(-n2c(=O)cc(C(F)(F)F)n(C)c2=O)ccc1Cl |  | 10.8 µM (active)
7 | COC(=O)N(C(=O)N1CO[C@@]2(C(=O)OC)Cc3cc(Cl)ccc3C2=N1)c1ccc(OC(F)(F)F)cc1 |  | 5.95 µM (active)
8 | O=P(O)(O)CCCl | inactive | 
9 | CCOc1nc(C(Cl)(Cl)Cl)ns1 | inactive | 
10 | CC1(C)CON(Cc2ccccc2Cl)C1=O | inactive | 
11 | CO/N=C(/C1=NOCCO1)c1ccccc1Oc1ncnc(Oc2ccccc2Cl)c1F |  | 22.3 µM (active)
12 | CCOC(=O)C(C)OC(=O)c1cc(Oc2ccc(C(F)(F)F)cc2Cl)ccc1[N+](=O)[O-] (stereo not given) |  | 9.17 µM (active)
13 | CC(C)(C)C(=O)C(Oc1ccc(Cl)cc1)n1cncn1 (stereo not given) | inactive | 
14 | COC(=O)NC(=S)Nc1ccccc1NC(=S)NC(=O)OC |  | 28.4 µM (active)
15 | CN=C=S |  | 10 µM (active)
16 | COP(=S)(OC)SCn1nnc2ccccc2c1=O | inactive | 
17 | N#CN=C1SCCN1Cc1ccc(Cl)nc1 | inactive | 
18 | CCSC(=O)N1CCCCCC1 | inactive | 
19 | CS(=O)(=O)c1ccc(C(=O)C2C(=O)CCCC2=O)c([N+](=O)[O-])c1 | inactive | 
20 | COCc1cnc(C2=NC(C)(C(C)C)C(=O)N2)c(C(=O)O)c1 (stereo not given) | inactive | 

Row | SMILES | outcome | AC50
21 | CCOc1cc(C(C)(C)C)ccc1C1COC(c2c(F)cccc2F)=N1 (stereo not given) |  | 18.8 µM (active)
22 | N#Cc1c[nH]cc1-c1cccc2c1OC(F)(F)O2 |  | 29.1 µM (active)
23 | COC(=O)NS(=O)(=O)c1ccc(N)cc1 | inactive | 
24 | CNC(=O)N(C)c1nnc(C(C)(C)C)s1 | inactive | 
25 | O=c1n(Cl)c(=O)n(Cl)c(=O)n1Cl | inactive | 
26 | COC(=O)c1c(C(F)F)nc(C(F)(F)F)c(C2=NCCS2)c1CC(C)C |  | 25.7 µM (active)
27 | COc1cc(Cl)c(OC)cc1Cl | inactive | 
28 | CCN(CC)C(=O)C(C)Oc1cccc2ccccc12 (stereo not given) | inactive | 
29 | CCOc1nc(F)cc2nc(S(=O)(=O)Nc3c(Cl)cccc3Cl)nn12 | inactive | 
30 | CCCN(CC)CC1COC2(CCC(C(C)(C)C)CC2)O1 (stereo not given) |  | 14.7 µM (active)
31 | Clc1nc(Cl)nc(Nc2ccccc2Cl)n1 | inactive | 
32 | C=C(C)CN(CC)c1c([N+](=O)[O-])cc(C(F)(F)F)cc1[N+](=O)[O-] |  | 33.7 µM (active)
33 | CCC(C)n1c(=O)[nH]c(C)c(Br)c1=O (stereo not given) | inactive | 
34 | Cc1cc(C)nc(Nc2ccccc2)n1 |  | 20 µM (active)
35 | N#Cc1c(Cl)cccc1Cl | inactive | 
36 | CC(C)NC(=O)N1CC(=O)N(c2cc(Cl)cc(Cl)c2)C1=O | inactive | 
37 | CC1(C)CCC(=Cc2ccc(Cl)cc2)C1(O)Cn1cncn1 (stereo not given) | inactive | 
38 | CN/C(=N\[N+](=O)[O-])NCc1cnc(Cl)s1 | inactive | 
39 | CC(C)C1(C)N=C(c2ncccc2C(=O)O)NC1=O (stereo not given) | inactive | 
40 | CNC(=O)Oc1cccc2ccccc12 | inactive | 
